In the library only some 3.1% were active in any assay of this set; here they are far more common.
EP2 antag: human EP2 receptor antagonists, primary screen, TR-FRET cAMP, C6 glioma cells; 260,000 compounds, 0.52% hits; inhibition, % at 25 µM; C6 glioma cells expressing human EP2; cells stimulated with saturating PGE2; Prostaglandin E2 receptor EP2 subtype (Homo sapiens), P43116; AID 1422, 2008;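 active means percent inhibition above 40 after rounding to a whole number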;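 further: rat C6 glioma host cells with rolipram phosphodiesterase inhibitor present; the protocol text gives 20 µM as final concentration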
Target sequence (P43116 whole entry, looked up): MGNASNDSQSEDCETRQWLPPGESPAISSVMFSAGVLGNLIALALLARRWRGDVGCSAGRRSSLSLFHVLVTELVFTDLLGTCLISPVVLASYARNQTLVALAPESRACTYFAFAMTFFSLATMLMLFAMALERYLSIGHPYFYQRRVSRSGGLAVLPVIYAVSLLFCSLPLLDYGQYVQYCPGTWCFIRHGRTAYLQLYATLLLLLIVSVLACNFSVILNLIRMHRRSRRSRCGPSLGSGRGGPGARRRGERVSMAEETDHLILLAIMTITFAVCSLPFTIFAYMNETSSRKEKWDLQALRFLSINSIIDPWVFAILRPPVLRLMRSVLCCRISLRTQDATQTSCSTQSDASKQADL
Cl transport mod: KCC2 cotransporter modulators, thallium flux, primary screen, cell-based, HEK293 KCC2, FluoZin-2 fluorescence, MLSMR; AID 1456, 2008; 190,000 compounds, 2.2% hits; Solute carrier family 12 member 5 (Homo sapiens), Q9H2X9; B-score of Tl+ flux slope (higher = more flux/activation; lower = inhibition) at 10 µM; KCC2 cells, thallium flux FluoZin-2 fluorescence;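 active means thallium flux slope and its plate-corrected score both differing from the plate sample mean at a set confidence after two filtering rounds, in either direction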;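 further: slope of fluorescence scaled to starting intensity during 10 to 20 s after thallium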
S1P3 antag: S1P3 receptor antagonists, primary screen, cell-based; CHO S1P3 NFAT-BLA reporter, FRET fluorescence, antagonist mode; inhibition, % at 4.98 µM; 170,000 compounds, 0.27% hits;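 active means inhibition above the plate cutoff, the mean inhibition of test wells on that plate plus 3 SD, cut at about 28% in these data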;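 further: cells challenged with S1P at its EC80 of 0.8 µM; blue over green emission ratio from cleaved BLA substrate after 4 h stimulation; 0% = S1P-stimulated wells and 100% = unstimulated DMSO-only wells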
EP2 mod: EP2 receptor modulators, cAMP readout, primary screen, cell-based, HTRF cAMP, PGE2 stimulation. Prostaglandin E2 receptor EP2 subtype (Homo sapiens), P43116. EP2-expressing cells, cAMP HTRF FRET, PGE2 co-stimulation. induction, % at 25 µM. 260,000 compounds, 0.83% hits. AID 940, 2007;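 active means compounds whose cAMP rise, as percent of the full-agonist control response, exceeds 60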;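 further: rat C6 glioma line stably carrying human EP2 under a CMV promoter; the protocol text gives 20 µM as final concentration; 100% = response of wells given 1 µM PGE2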
* = called active by the depositor; · = no result given; ! = not active in a repeat.

SMILES	EP2 antag	Cl transport mod	S1P3 antag	EP2 mod
CC(=O)Oc1c2c(c(CC=C(C)C)c3c1C(=O)C1=C[C@@H]4CC5C(C)(C)OC(C/C=C(\C)C(=O)O)(C4=O)[C@@]15O3)OC(C)(CCC=C(C)C)C=C2 (stereo partly drawn)	27.1	·	·	6.8
C=C(C)c1ccccc1 (tested in a mixture with another compound)	55.3*	·	·	9.7
CSc1ccc2c(c1)c(CCN)c(C)n2Cc1ccccc1Cl	104.4*	·	·	-3.1
CC(=O)c1c(C)n(Cc2ccccc2Cl)c2ccc(O)cc12	3.2	1.35	3.1	-27.4
C=C1C(=O)O[C@@H]2C[C@@H](C)[C@@H]3C=CC(=O)[C@@]3(C)[C@@H](OC(=O)CC(=O)O[C@H]3[C@@H]4C(=C)C(=O)O[C@@H]4C[C@@H](C)[C@@H]4C=CC(=O)[C@]43C)[C@H]12	166.3*	-0.128	·	-43.9
Cn1ccnc1C1(O)CC2CCC(C1)N2CC(=O)Nc1ccc(N2CCCCC2)cc1 (stereo not drawn)	·	·	·	-42.2
CCCC/C(C)=C/[C@@H](NP(=O)(c1ccccc1)c1ccccc1)c1ccccc1	7.7	-0.579	-4.5	63.7*
C#CCOc1cccc(CN2C3CCC2CC(O)(c2ccc(F)cc2)C3)c1 (stereo not drawn)	4.4	·	·	-28.1
N#CC1=C(N)Oc2c(c(=O)oc3ccccc23)C1c1ccc2c(c1Cl)OCO2 (stereo not drawn)	6.0	·	·	-5.8
O=C(O)c1cccc([As]=[As]c2cccc(C(=O)O)c2)c1 (stereo not drawn)	42.1*	·	·	26.6
CCOc1cc(CN2C3CCC2CC(O)(c2nccn2C)C3)c(C)cc1OC (stereo not drawn)	7.2	·	·	0.5
CCc1nc2ccccc2c(=O)n1-c1ccccc1[N+](=O)[O-]	49.0*	0.0285	-12.7	5.6
COc1ccc(CC(=O)N2CCN(Cc3ccco3)C[C@H]2C)cc1OC	·	·	·	-46.6
O=[As](O)(O)c1ccc(Cc2ccc([As](=O)(O)O)cc2)cc1	92.7*	·	·	-36.9
CCCCc1nc2ccccc2c(=O)n1-c1ccccc1[N+](=O)[O-]	8.0	0.268	·	36.8
COc1ccc(CC2C(=O)N(c3ccccc3)C(=O)N(c3ccccc3)C2=O)c(OC)c1	8.2	·	·	-8.9
CCOc1cc(CN2CCN(C(=O)COc3cccc(C)c3)CC2)ccc1OC	5.6	·	·	-51.2
CCCN1CCc2cccc3c2[C@H]1Cc1ccc(O)c(O)c1-3	43.3*!	·	·	40.2
C[C@H]1CC[C@]2(NC1)O[C@H]1C[C@H]3[C@H]4CC=C5C[C@@H](O)CC[C@]5(C)[C@@H]4CC[C@]3(C)[C@H]1[C@@H]2C	57.7*	·	·	7.4
CC1OC(=O)[C@@H](C(C)C)NC(=O)C(C(C)C)OC(=O)[C@H](C(C)C)NC(=O)C(C)OC(=O)[C@@H](C(C)C)NC(=O)C(C(C)C)OC(=O)[C@H](C(C)C)NC(=O)C(C)OC(=O)[C@@H](C(C)C)NC(=O)C(C(C)C)OC(=O)[C@H](C(C)C)NC1=O (stereo partly drawn)	9.5	·	·	12.3
CCCSc1ncc(CN2C3CCC2CC(O)(c2ccc(F)cc2)C3)cn1 (stereo not drawn)	9.5	·	·	-39.8
C=C1C(=O)O[C@H]2[C@H]1[C@H](OC(=O)CC(=O)O[C@@H]1C[C@@H](C)[C@@H]3C=CC(=O)[C@@]3(C)[C@H]3OC(=O)C(=C)[C@H]13)C[C@@H](C)[C@H]1C=CC(=O)[C@]12C	24.4	-0.00527	·	-21.0
COC1C(O)C(O[C@H]2CC[C@]3(C=O)C4C(CC[C@]3(O)C2)[C@@]2(O)CC[C@H](C3=CC(=O)OC3)[C@@]2(C)C[C@H]4OC(C)=O)OC(C)C1OC(C)=O (stereo partly drawn)	12.1	·	·	16.5
Cc1ccccc1N1C(=O)NC(=O)/C(=C\c2cnn(-c3ccccc3)c2)C1=O	51.3*	0.0171	-21.8	-56.7
O=C(O)C(Oc1nc(=S)[nH]c(=S)[nH]1)(c1ccc(Cl)cc1)c1ccc(Cl)cc1	49.7*	·	·	8.5
O=C1CC2(CCNCC2)Oc2ccc(F)cc21	5.8	·	·	-46.2

Assay outcomes from PubChem BioAssay.
